Data from PubChem BioAssay (NCATS).
Values joined by “and” are separate entries in the source; they are usually repeats but may differ in a detail not shown here. Identical values can stand only once. Results filed as inconclusive are left out. Active and inactive are the calls of the source. Unless noted, calls follow the shape of the dose curve; as a rule, active = well fitted curve in either direction with a large enough effect (not every such curve was filed as active); inconclusive = small, poorly fitted or top-dose-only effect, or another doubt; inactive = flat fitted curve, though single readings scatter.

Key:
[1] = AP1 Signaling Pathway (AID 357); settings: ME-180 AP-1-bla reporter, EGF-induced, beta-lactamase ratio, 5 h;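 also: ME-180 reporter cells stimulated with EGF at its EC50 level; % is scaled to controls: 0 for no effect and ±100 for the full control effect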
Outline: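 Read-out was the 460nm/530nm emission ratio (excitation 405nm) after CCF4 loading for 2.5 hours at room temperature. Cells carried an AP-1-driven beta-lactamase reporter, were stimulated with EC50 EGF plus compound for 5 hours, and AC50 values came from titrations.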

[2] = Cell Viability - BJ (AID 421; calls by dose curve;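 also: potency is read from the fitted curve at half-maximal effect; cells exposed to compound for 40 hours at 37 °C before readout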); settings: BJ fibroblast viability, qHTS
Outline: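 Cytotoxicity in human BJ foreskin fibroblasts is scored as loss of cellular ATP after a 40-hour exposure, measured by luciferase luminescence. Controls are DMSO and 100 uM tamoxifen.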

[3] = Cell Viability - Jurkat (AID 426;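 active = dose-dependent loss of cell ATP signal giving a full or clear fitted curve, ranked by lower potency value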;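 also: potency is read from the fitted curve at half-maximal effect; cells exposed to compound for 40 hours at 37 °C before ATP read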); settings: qHTS
Outline: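 Cells of the human T-cell leukemia line Jurkat (E6-1) are seeded at 5000 per well, treated with compound across a concentration range for 40 hours at 37 °C, then lysed with CellTiter-Glo; luminescence reports ATP.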

[4] = Cell Viability - HepG2 (AID 433; calls by dose curve;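 also: potency is read from the fitted curve at half-maximal effect; potency for ATP loss meaning cytotoxicity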); settings: qHTS
Outline: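 Cytotoxicity is scored as loss of intracellular ATP in HepG2 cells exposed to compounds for 40 h. Concentration-response curves, normalized to DMSO and 100 uM tamoxifen, give AC50 values.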

[5] = Cell Viability - SK-N-SH (AID 435; calls by dose curve;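 also: potency is read from the fitted curve at half-maximal effect; compound exposure lasted 40 h at 37 °C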); settings: SK-N-SH neuroblastoma cell viability qHTS
Outline: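 Cells seeded at 1500 per well and incubated 5 hr at 37 °C. Compound added, then 40 hr at 37 °C. CellTiter-Glo added, 20 min at room temperature, luminescence read.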

[6] = NFAT Signaling Pathway (AID 444); settings: Jurkat NFAT-bla M1, carbachol, beta-lactamase ratio, 5 h;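 also: carbachol stimulus at about its EC50 of 1 µM final; % is scaled to controls: 0 for no effect and ±100 for the full control effect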
Outline: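 Read-out: CCF4 FRET ratio (460 nm/530 nm) after 1 h RT dye loading, used for %activity and AC50 from titration series. Cells: Jurkat NFAT-β-lactamase/M1 line, treated with compound plus 1 uM carbachol for 5 h, 37 °C.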

[7] = Stat Signaling Pathway (AID 446); settings: ME-180 (cervical carcinoma) SIE beta-lactamase reporter, IL-6 stimulated, 5 h; at 17.2 µM (top of the series) unless noted;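 also: ME-180 cervical cancer cells given 40 pM IL-6 alongside compound; SIE-controlled beta-lactamase reporter measured as 460/530 nm FRET emission ratio; % is scaled to controls: 0 for no effect and ±100 for the full control effect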
Outline: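 Emission at 460 and 530 nm (excitation 405 nm) reports SIE-controlled beta-lactamase in ME-180 cells. Cells received compound with 40 pM IL-6 for 5 hrs at 37 C; data scaled between 300 pM IL-6 and 125 nM JAK-inhibitor controls.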

[8] = molecular target: Glucocorticoid receptor (Homo sapiens) (UniProt P04150); test: GR-GFP Redistribution (AID 450;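 active = compounds whose dose series gives a full or clear partial fitted curve of increased nuclear translocation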; also: potency is read from the fitted curve at half-maximal effect); settings: U2OS GR-GFP nuclear translocation, laser cytometry, 2 h
[9] = molecular target: Glucocorticoid receptor (Homo sapiens) (UniProt P04150); test: GR-EFC Redistribution (AID 451; calls by dose curve; also: potency is read from the fitted curve at half-maximal effect); settings: CHO-K1 GR-EFC translocation, beta-gal luminescence, 2 h
Outline: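 Translocation of GR-ED fusion to nuclear EA restores b-gal, read by luminescence after 1 h room-temperature detection. Engineered CHO-K1 biosensor cells, 1,000/well, exposed 2 h at 37 C to titrations up to 46 uM final.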

[10] = molecular target: Cytochrome P450 1A2 (Homo sapiens) (UniProt P05177); test: p450-cyp1a2 (AID 410; calls by dose curve; also: potency is read from the fitted curve at half-maximal effect;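 as to activity change, negative = inhibition: -100% = full effect of reference inhibitor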)
Outline: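 O-Demethylation of luciferin 6' methyl ether by human CYP1A2 is monitored as luciferase luminescence. Substrate sits at Km (100uM); enzyme is 20nM. Values are scaled to 57 uM furafylline as maximal inhibition.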

[11] = at 17.2 µM (top of the series) unless noted

Cytochrome P450 1A2 (Homo sapiens), sequence (P05177 whole entry, looked up): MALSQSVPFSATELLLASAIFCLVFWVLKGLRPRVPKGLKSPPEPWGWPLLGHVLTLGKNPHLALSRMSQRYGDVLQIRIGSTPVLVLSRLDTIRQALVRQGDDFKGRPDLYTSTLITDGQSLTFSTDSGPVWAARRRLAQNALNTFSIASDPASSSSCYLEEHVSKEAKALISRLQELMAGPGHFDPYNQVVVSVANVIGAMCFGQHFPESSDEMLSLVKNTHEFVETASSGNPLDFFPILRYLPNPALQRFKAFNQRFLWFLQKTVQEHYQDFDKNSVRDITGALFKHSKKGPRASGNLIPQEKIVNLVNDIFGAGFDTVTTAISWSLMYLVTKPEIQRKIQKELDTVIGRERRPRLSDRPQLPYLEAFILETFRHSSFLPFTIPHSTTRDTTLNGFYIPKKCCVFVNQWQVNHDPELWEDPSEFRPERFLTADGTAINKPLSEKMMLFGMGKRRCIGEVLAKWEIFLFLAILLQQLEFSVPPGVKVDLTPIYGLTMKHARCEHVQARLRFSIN
Glucocorticoid receptor (Homo sapiens), sequence (P04150 whole entry, looked up, the tested form may be a part): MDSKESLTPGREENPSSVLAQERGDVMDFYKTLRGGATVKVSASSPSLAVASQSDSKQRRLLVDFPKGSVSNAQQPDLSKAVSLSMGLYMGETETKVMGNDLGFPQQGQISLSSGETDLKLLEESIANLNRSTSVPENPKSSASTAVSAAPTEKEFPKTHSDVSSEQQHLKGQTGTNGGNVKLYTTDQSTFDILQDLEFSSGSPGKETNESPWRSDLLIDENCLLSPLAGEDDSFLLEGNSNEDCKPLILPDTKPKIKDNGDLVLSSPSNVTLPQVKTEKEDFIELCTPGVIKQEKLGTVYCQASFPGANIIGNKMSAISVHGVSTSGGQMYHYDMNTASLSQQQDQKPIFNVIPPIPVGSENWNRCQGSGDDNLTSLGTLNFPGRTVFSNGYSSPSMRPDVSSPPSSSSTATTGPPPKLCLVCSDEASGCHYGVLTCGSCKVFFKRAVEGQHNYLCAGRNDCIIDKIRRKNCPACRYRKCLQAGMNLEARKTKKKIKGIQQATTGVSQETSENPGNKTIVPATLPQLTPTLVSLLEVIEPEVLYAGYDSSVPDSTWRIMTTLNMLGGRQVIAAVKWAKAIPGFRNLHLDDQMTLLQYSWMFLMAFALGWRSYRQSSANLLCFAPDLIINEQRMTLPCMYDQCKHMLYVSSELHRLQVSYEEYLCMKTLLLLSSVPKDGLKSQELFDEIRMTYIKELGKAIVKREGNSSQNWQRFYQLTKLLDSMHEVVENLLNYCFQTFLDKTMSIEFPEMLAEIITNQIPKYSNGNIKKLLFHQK

CCc1cc(C(N)=S)ccn1
inactive: activity change, negative = inhibition [1, 11] -4.73% | Potency [2] > 92 µM | Potency [3] > 92 µM | Potency [4] > 92 µM | Potency [5] > 92 µM | activity change, negative = inhibition [6, 11] 5.86% | activity, negative = inhibition [7] -6.82% | Potency [8] > 20.6 µM | Potency [9] > 20.6 µM

COC(=O)Nc1nc2ccc(Sc3ccccc3)cc2[nH]1
active: Potency [10] 0.794 µM
inactive: activity change, negative = inhibition [1, 11] 1.3% and 6.61% | activity change, negative = inhibition [6, 11] -6.14% | activity, negative = inhibition [7] 1.46% and -3.37% | Potency [8] > 20.6 µM | Potency [9] > 20.6 µM

NNC(=O)c1ccncc1
active: Potency [10] 6.31 µM
inactive: activity change, negative = inhibition [1, 11] 11.8% and 7.05% | Potency [2] > 92 µM | Potency [3] > 92 µM | Potency [4] > 92 µM | Potency [5] > 92 µM | activity change, negative = inhibition [6, 11] -9.4% and 6.65% | activity, negative = inhibition [7] 3.44% and 12.3% | Potency [8] > 20.6 µM | Potency [9] > 20.6 µM

CCCOc1ccc(C(=O)OCCN(CC)CC)cc1N
inactive: activity change, negative = inhibition [1, 11] 5.39% | activity change, negative = inhibition [6, 11] -19.1% | activity, negative = inhibition [7] 1.44% | Potency [8] > 20.6 µM | Potency [9] > 20.6 µM
active: Potency [10] 5.01 µM

COc1ccc2c(c1)c(CC(=O)OCC(=O)O)c(C)n2C(=O)c1ccc(Cl)cc1
inactive: activity change, negative = inhibition [1, 11] -9.7% and -8.22% | Potency [10] | activity change, negative = inhibition [6, 11] 2.54% and 1.97% | activity, negative = inhibition [7] 1.57% and -16% | Potency [8] > 20.6 µM | Potency [9] > 20.6 µM

CCn1cc(C(=O)O)c(=O)c2cc(F)c(N3CCNCC3)nc21
inactive: activity change, negative = inhibition [1, 11] -5.75% and 5.53% | Potency [10] | activity change, negative = inhibition [6, 11] -11.9% and 9.94% | activity, negative = inhibition [7] 4.75% and 1.14%

CCCCOc1ccc(CC(=O)NO)cc1
active: Potency [10] 1.58 µM
inactive: activity change, negative = inhibition [1, 11] -22.1% and -10.8% | activity change, negative = inhibition [6, 11] -5.9% and 15% | activity, negative = inhibition [7] -9.96% and -7.15% | Potency [8] > 20.6 µM | Potency [9] > 20.6 µM

COc1ncnc(NS(=O)(=O)c2ccc(N)cc2)c1OC
inactive: activity change, negative = inhibition [1, 11] -3.45% | Potency [10] | activity change, negative = inhibition [6, 11] -25.1% | activity, negative = inhibition [7] -3.42%

COc1cc(NS(=O)(=O)c2ccc(N)cc2)nc(OC)n1
inactive: activity change, negative = inhibition [1, 11] 1.62% and 1.87% | Potency [10] | activity change, negative = inhibition [6, 11] -19.2% | activity, negative = inhibition [7] 9.03% and -4.46% | Potency [8] > 20.6 µM | Potency [9] > 20.6 µM

COC(=O)Nc1nc2ccc(C(=O)c3ccccc3)cc2[nH]1
inactive: activity change, negative = inhibition [1, 11] 17.1% and -8.17% | activity, negative = inhibition [7] -12.3% and -12% | Potency [8] > 20.6 µM | Potency [9] > 20.6 µM
active: Potency [10] 3.98 µM

Cc1nnc(NS(=O)(=O)c2ccc(N)cc2)s1
inactive: activity change, negative = inhibition [1, 11] 7.08% and 5.89% | Potency [10] | Potency [2] > 92 µM | Potency [3] > 92 µM | Potency [4] > 92 µM | Potency [5] > 92 µM | activity change, negative = inhibition [6, 11] 16.1% and -9.52% | activity, negative = inhibition [7] 0.539% and 1.42%

CC(=O)[C@H]1CC[C@H]2[C@@H]3CCC4=CC(=O)CC[C@]4(C)[C@H]3CC[C@]12C
inactive: activity change, negative = inhibition [1, 11] 1.43% | Potency [2] > 92 µM | Potency [4] > 92 µM | Potency [5] > 92 µM | activity change, negative = inhibition [6, 11] -29.5% | activity, negative = inhibition [7] 2.68%

NC(N)=NC(N)=NCCc1ccccc1
inactive: activity change, negative = inhibition [1, 11] 5.09% and 3.64% | Potency [3] > 92 µM | Potency [5] > 92 µM | activity change, negative = inhibition [6, 11] -2.75% and 12.2% | activity, negative = inhibition [7] 9.3% and 14.4% | Potency [8] > 20.6 µM | Potency [9] > 20.6 µM

Cc1ncc([N+](=O)[O-])n1CCO
inactive: activity change, negative = inhibition [1, 11] 7.25% and 11.7% | Potency [10] | Potency [2] > 92 µM | Potency [3] > 92 µM | Potency [4] > 92 µM | Potency [5] > 92 µM | activity change, negative = inhibition [6, 11] -4.16% and -8.01% | activity, negative = inhibition [7] 4.79% and 0.586%

Cc1cccc(Nc2ccncc2S(=O)(=O)NC(=O)NC(C)C)c1
inactive: activity change, negative = inhibition [1, 11] -9.3% | Potency [10] | activity change, negative = inhibition [6, 11] -2.46% | activity, negative = inhibition [7] -16.6% | Potency [8] > 20.6 µM | Potency [9] > 20.6 µM

Cc1cc(NS(=O)(=O)c2ccc(N)cc2)no1
inactive: activity change, negative = inhibition [1, 11] 3.59% and 0.387% | Potency [2] > 92 µM | Potency [3] > 92 µM | Potency [4] > 92 µM | Potency [5] > 92 µM | activity change, negative = inhibition [6, 11] 1.34% and -21.2% | activity, negative = inhibition [7] 2% and 5.36% | Potency [8] > 20.6 µM | Potency [9] > 20.6 µM

CNNCc1ccc(C(=O)NC(C)C)cc1
inactive: activity change, negative = inhibition [1, 11] -1.4% | activity change, negative = inhibition [6, 11] -25.9% | Potency [8] > 20.6 µM | Potency [9] > 20.6 µM
active: Potency [10] 1.58 µM

Cc1cccc(N(C)C(=S)Oc2ccc3ccccc3c2)c1
inactive: activity change, negative = inhibition [1, 11] -6.52% and 9.03% | activity, negative = inhibition [7] 4.85% and -13.1% | Potency [8] > 20.6 µM | Potency [9] > 20.6 µM
active: Potency [10] 2.51 µM

Nc1ccc(S(=O)(=O)Nc2ccccn2)cc1
inactive: activity change, negative = inhibition [1, 11] -6.81% and -4.21% | Potency [10] | activity change, negative = inhibition [6, 11] -3.78% and -28.1% | activity, negative = inhibition [7] -7.68% and -0.177% | Potency [8] > 20.6 µM | Potency [9] > 20.6 µM

CC1=NN(c2ccccc2)C(=O)C1
active: Potency [10] 12.6 µM
inactive: activity change, negative = inhibition [1, 11] -7.19% | Potency [2] > 92 µM | Potency [3] > 92 µM | Potency [4] > 92 µM | Potency [5] > 92 µM | activity change, negative = inhibition [6, 11] 9.94% | activity, negative = inhibition [7] -2.54% | Potency [8] > 46 µM and > 20.6 µM | Potency [9] > 46 µM

N[C@@H](Cc1ccc(O)c(O)c1)C(=O)O
inactive: activity change, negative = inhibition ([1]; at 17.2 µM (top of the series)) -2.87% | activity change, negative = inhibition ([1]; at 38 µM (top of the series)) -2.2% | Potency [10] | activity change, negative = inhibition ([6]; at 17.2 µM (top of the series)) 1.41% | activity change, negative = inhibition ([6]; at 38 µM (top of the series)) 18.2% | activity, negative = inhibition [7] 4.83% | Potency [8] > 46 µM and > 20.6 µM | Potency [9] > 46 µM and > 20.6 µM

COc1ccc2cc3[n+](cc2c1OC)CCc1cc2c(cc1-3)OCO2
inactive: activity change, negative = inhibition [1, 11] 10.1% | Potency [2] > 92 µM | Potency [5] > 92 µM | activity, negative = inhibition [7] -1.52% | Potency [8] > 20.6 µM | Potency [9] > 20.6 µM
active: Potency [10] 5.01 µM

CC[C@H](C)C(=O)O[C@H]1C[C@@H](C)C=C2C=C[C@H](C)[C@H](CC[C@@H]3C[C@@H](O)CC(=O)O3)[C@H]21
inactive: activity change, negative = inhibition [1, 11] -19.5% | Potency [2] > 92 µM | activity, negative = inhibition [7] -3.85% | Potency [8] > 20.6 µM

COc1cnc(NS(=O)(=O)c2ccc(N)cc2)nc1
inactive: activity change, negative = inhibition [1, 11] -7.19% | Potency [10] | activity change, negative = inhibition [6, 11] -4.83% | activity, negative = inhibition [7] -4.71% | Potency [8] > 20.6 µM | Potency [9] > 20.6 µM

CCOC(=O)c1ccc(OC(=O)CCCCCN=C(N)N)cc1
active: Potency [10] 12.6 µM and 15.8 µM
inactive: activity change, negative = inhibition [1, 11] 1.04% | activity, negative = inhibition [7] -23.2%

Cc1noc(NS(=O)(=O)c2ccc(N)cc2)c1C
inactive: activity change, negative = inhibition [1, 11] 3.21% and 4.22% | Potency [10] | Potency [2] > 92 µM | Potency [3] > 92 µM | Potency [4] > 92 µM | Potency [5] > 92 µM | activity change, negative = inhibition [6, 11] -7.16% and 11.7% | activity, negative = inhibition [7] 7.81% and 5.09%

OCc1ccc(-c2nn(Cc3ccccc3)c3ccccc23)o1
active: Potency [10] 1.58 µM
inactive: activity change, negative = inhibition [1, 11] -16.4% [at 38 µM] | activity change, negative = inhibition [6, 11] 4.66% [at 38 µM] | activity, negative = inhibition [7] -17.6% [at 38 µM] | Potency [8] > 46 µM | Potency [9] > 46 µM

NC(=O)c1cccc(N)c1
inactive: activity change, negative = inhibition [1, 11] 11.6% [at 38 µM] | activity change, negative = inhibition [6, 11] 1.89% [at 38 µM] | activity, negative = inhibition [7] 1.75% [at 38 µM] | Potency [8] > 46 µM | Potency [9] > 46 µM
active: Potency [10] 15.8 µM
